HTT aggregate – reduces HttQ103-GFP aggregates in PC12 cells; PC12 HttQ103-GFP aggregates, Acumen cytometry, 40 h; Potency, µM (highest dose often 46.1 µM), most hits filed as inhibitors; 220,000 compounds, 1.1% hits; AID 1688; also: nearly all actives have a fitted effect of over 60% in size
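Aggregate formation scored by laser-scanning cytometer (488 excitation, 500–530 emission) in lysed PC12 cells expressing Q103-GFP after 100 nM tebufenozide induction; library tested in dose series, with ATPLite reagent added in the multiplex.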
ERK EGF block – blocks ERK signaling stimulated by EGF; Potency, µM (titrated, usually from 11.5 µM), most hits filed as inhibitors; HEK293-V1b, EGF-stimulated phospho-ERK AlphaScreen; 130,000 compounds, 0.41% hits; also: nearly all actives have a fitted effect of over 55% in size
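Homogeneous cell-based phospho-ERK assay: HEK293/V1b cells in 1% FBS, compound 30 min then EGF 5 min, AlphaScreen luminescence. Activity normalized between DMSO and 25 nM EGF controls; AC50 from Hill modelling.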
IMPase Li cell – IMPase inhibition in cells with lithium potentiation | CHO-M1 cells, IP1 TR-FRET (IP-One), carbachol + lithium | Potency, µM (titrated, usually from 59.4 µM), hits mostly inhibitors | 210,000 compounds, 0.35% hits;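 also: IP1 builds up when IMPase is blocked and the TR-FRET signal falls; nearly all actives have a fitted effect of over 50% in size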
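CHO cells stably expressing M1 receptor (2000/well, cultured 16–30 h) treated 30 min at 37C with compound plus low lithium. Cytosolic IP1 by TR-FRET (665/620 ratio and 620 channel) after 10 min lysis; AC50 by Hill fit.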
HTT cytoprotect – protects HTT-Q103 PC12 cells, measured by ATP. PC12 HTT-Q103 induced, cytoprotection, ATP luminescence, 40 h. Potency, µM (highest dose often 56.4 µM), usual class: activators. 230,000 compounds, 0.14% hits; also: nearly all actives have a fitted effect of over 45% in size
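Compounds were screened for protection of PC12 cells against cell death after tebufenozide induction (100 nM final) of mutant Huntingtin exon 1 (Q103) fused to GFP.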
NPSR antag – blocks cAMP signaling of the human neuropeptide S receptor. Q6W5P4. CHO-NPSR cells, cAMP TR-FRET, antagonist mode. Potency, µM (highest dose often 38.3 µM), most hits filed as inhibitors. 220,000 compounds, 1% hits; also: nearly all actives have a fitted effect of over 50% in size
Target sequence (Q6W5P4 whole entry, looked up): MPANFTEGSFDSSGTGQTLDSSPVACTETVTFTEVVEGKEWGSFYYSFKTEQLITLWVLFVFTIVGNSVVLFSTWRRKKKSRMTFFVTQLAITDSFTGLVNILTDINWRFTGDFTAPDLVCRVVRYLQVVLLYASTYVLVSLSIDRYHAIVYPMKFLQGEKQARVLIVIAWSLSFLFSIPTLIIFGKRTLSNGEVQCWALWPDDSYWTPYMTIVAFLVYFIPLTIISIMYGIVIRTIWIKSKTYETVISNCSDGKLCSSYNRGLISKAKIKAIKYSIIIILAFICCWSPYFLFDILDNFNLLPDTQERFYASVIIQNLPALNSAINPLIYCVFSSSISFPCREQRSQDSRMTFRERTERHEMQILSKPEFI
Hits are given with their value; . = inactive; ? = inconclusive; / = no result shown; ! = not confirmed by another sample; [ ] = remark or other dose. Only some compounds are listed: those with a hit (about 1.9% of all), similar ones and a draw of the others. Calls follow the shape of the dose curve; as a rule, active = well fitted curve in the direction sought with a large enough effect; inconclusive = small, poorly fitted or top-dose-only effect, or another doubt; inactive = no such curve, though single readings can be large; an effect the other way counts as inactive or inconclusive.

SMILES	HTT aggregate	ERK EGF block	IMPase Li cell	HTT cytoprotect	NPSR antag
COc1cc2c(-c3ccc(O)cc3)nc3c(c(C)nn3-c3ccccc3)c2cc1OC	.	.	.	?	.
C=CC[n+]1c(-c2ccc(OC)c(OC)c2)csc1NNC(=O)Nc1ccccc1	13µM	/	.	.	.
Cc1cccc(-n2ncc3c(N4CC(C)CC(C)C4)ncnc32)c1 (centres undefined)	22.4µM	/	.	.	.
COc1ccc(NC(=O)/C(Cl)=C(/Cl)S(=O)Cc2ccccc2)cn1 (centres undefined)	5µM	/	.	.	1.3µM
Cc1c(CCOC(=O)CC23CC4CC(CC(C4)C2)C3)sc[n+]1CC(=O)c1ccc(Br)cc1	.	/	.	.	10µM
C=CCOc1c(Cl)cc(CNc2ccc(N(C)C)cc2)cc1OC	.	/	.	?	5µM
O=C(/C=C/c1ccc(O)c(O)c1)OC1C[C@](O)(C(=O)O)C[C@@H](O)[C@H]1O (some centres undefined)	/	/	.	.	/
O=C1/C(=C/c2cccnc2)CCc2c1[nH]c1ccccc21	?	?	.	.	.
CC1CCc2c(sc3ncnc(NCCN4CCOCC4)c23)C1 (centres undefined)	.[9.22 µM]	.	/	.[10 µM]	.
Cc1ccc(C2C(C#N)=C(N)SC(N)=C2C#N)c(C)c1	.	/	7.9µM	.	.
c1ccc2c(c1)OCC(c1csc3ncnc(N4CCCC4)c13)O2 (centres undefined)	18µM	/	.	.	?
CC(=O)CC(=O)Nc1ccccc1	/	/	.	.	/
Cn1c(=O)c(=O)n(C)c2cc(S(=O)(=O)Nc3ccc4c(c3)OCCO4)ccc21	.	/	.	.[1.9 µM]	.
COc1ccc(COC(=O)N/N=C2/C[C@@H](O)[C@@H](O)[C@@H]3[C@H]4C(=O)N(c5ccc(F)cc5F)C(=O)[C@@H]4CC[C@@H]23)cc1	/	/	/	.[10 µM]	/
O=C(O)CSc1cccc[n+]1[O-]	.	/	.	.	.
CCOC(=O)c1c(-c2ccc(C)s2)csc1NC(=O)c1ccco1	.	/	?	.[10 µM]	7.9µM
COc1ccc(-c2cc(C(F)F)nn2-c2ccc(S(N)(=O)=O)cc2)cc1F	.	.	.	8.9µM	/
CC1CCN(c2ncnc3ccccc23)CC1	22µM	.	.	.[10 µM]	.
CCc1nnc(NS(=O)(=O)c2ccc(NC(=S)NC(=O)/C=C/c3ccc(F)cc3)cc2)s1	.	.	.	.[10 µM]	10µM
COC(=O)[C@H](Cc1ccccc1)NC(=O)O[C@@H]1C(=O)c2ccc(OC)cc2O[C@H]1c1cccc(C(F)(F)F)c1	/	.	.	.	/
COC(=O)[C@H](COC(C)(C)C)NC(=O)O[C@@H]1C(=O)c2ccc(OC)cc2O[C@H]1c1cccc(C(F)(F)F)c1	/	.	.	?	/
CCCCCCCC1=Cc2ccc(F)cc2C(C(C(C)=O)C(=O)OC)N1C(=O)OC (centres undefined)	/	.	.	.	/
O=[N+]([O-])c1ccc(N/N=C2\CC3CC=CC23)c([N+](=O)[O-])c1 (centres undefined)	?	14µM	.	.	.
N#Cc1c(NC(=O)C2CC(c3ccccc3Cl)=NO2)sc2c1CCC2 (centres undefined)	.	/	.	.	.
CC(C)(CO)[C@@H](O)C(=O)NCCC(=O)NCCSSCCNC(=O)CCNC(=O)[C@H](O)C(C)(C)CO	.	/	/	.	/
SMILES	HTT aggregate	ERK EGF block	IMPase Li cell	HTT cytoprotect	NPSR antag
COc1ccc(C2C(C#N)=C(SCC(=O)Nc3ccc(C)cc3)NC3=C2C(=O)CC(C)(C)C3)cc1 (centres undefined)	11µM	/	.	.	.
CC(C)n1cnc2c(N(C)c3ccccc3)nc(N(CCN(C)C)Cc3ccccc3)nc21	.[9.22 µM]	?	/	.[10 µM]	10µM
O=C1C(=O)c2ccc(-c3ccccc3)cc2-c2ccccc21	4.5µM	.	.	.[10 µM]	4µM
COc1ccc2c(c1)O[C@@H](c1ccc3c(c1)OCO3)[C@H](OC(=O)NS(=O)(=O)c1ccc(F)cc1)C2=O	/	.	.	.	/
O=C(c1cc2sccc2n1Cc1ccccc1)N1CCCc2ccccc21	?	/	.	.	?
Cc1nn(-c2ccccc2)c(Cl)c1C(=O)OC(C)C(=O)NC(=O)NC1CCCCC1 (centres undefined)	11µM	/	.	.	.
O=P(O)(O)C(O)(Cc1cccnc1)P(=O)(O)O	.	/	/	.	/
Cn1c(=O)c(Sc2ccccc2)c(O)c2ccccc21	.[9.22 µM]	.	/	.[10 µM]	.
COC(=O)[C@H](CCCN=C(N)N)NC(=O)CCCc1c(-c2ccccc2)[nH]c2c(F)cc(F)cc12	/	/	.	.	/
CC(SCC(=O)NC(C)C1CC2CCC1C2)C(=O)O (centres undefined)	.	.	.	0.891µM	.
O=C1CC(N2CCN(Cc3ccccc3)CC2)C(=O)N1 (centres undefined)	.	.	.	.	.
COc1cc(C)ccc1OCCOc1c(Cl)cc(Cl)cc1Cl	.	/	/	.	.
COc1ncc2nc(-c3cccs3)c(=O)n(C)c2n1	/	/	.	.	/
CC(C)[N+](C)(C)CC(O)COc1cccc2ccccc12 (centres undefined)	.	/	/	.	/
COC(=O)c1scc(C#N)c1N/N=C(\C#N)S(=O)(=O)c1ccc(Cl)cc1	.[9.22 µM]	.	/	.[10 µM]	10µM
CCCOc1cccc(NC(=O)c2c(-c3ccccc3)noc2C)c1	6.3µM	/	.	.	.
CCCCC1=CC2=C(c3ccco3)C(=O)C(C)(OC(=O)c3ccc(OC)cc3)C(=O)C2=CN1CCc1c[nH]c2ccccc12 (centres undefined)	/	/	.	.[10 µM]	/
O=C(NC1CCCCC1)C(c1ccc2ncccc2c1)N(Cc1ccc(F)cc1)C(=O)c1ccc2c(c1)OCCO2 (centres undefined)	.	/	.	.	13µM
O=C(N/N=C/c1cc2c(cc1Cl)OCO2)c1ccc2c(c1)OCCO2	.[9.22 µM]	.	/	.[10 µM]	?
CC(c1ccccc1)N1C(=O)/C(=C/c2ccncc2)SC1=S (centres undefined)	.[9.22 µM]	22µM	/	.[10 µM]	.
CCNc1ncc2nc(C)c(=O)n(Cc3ccc(F)cc3)c2n1	/	/	.	.	/
COc1ccc(Oc2ncc3nc(-c4ccc(OC)cc4)c(=O)n(C)c3n2)cc1	/	/	.	.	/
COc1ccc(OC)c(-c2c3cc(O)c(=O)cc-3oc3cc(O)c(O)cc23)c1	5µM	25µM	.	/	.
C/C(CC(C)(C)C1CCCCC1)=N\NC(N)=S	.[9.22 µM]	/	.	.	3.2µM
COc1ccc(CS(=O)(=O)/C(Cl)=C(/Cl)C(=O)Nc2ccc(OC)nc2)cc1	?	/	.	.[10 µM]	6.3µM
SMILES	HTT aggregate	ERK EGF block	IMPase Li cell	HTT cytoprotect	NPSR antag
COc1cc(OC)cc(-c2nnc(Nc3nc4c(F)cccc4s3)o2)c1	.	/	?	.	.
COCCCNCCCOc1ccc(Cl)cc1C(C)(C)C	7.9µM	?	.	/	.
Cn1c(=O)oc2cc(S(=O)(=O)Nc3ccc4c(c3)OCCO4)ccc21	35µM	/	.	.	.
O=Cc1ccccc1C=O	.	/	/	.	/
O=c1[nH]c(=O)n(Cc2ccccc2)c2nc(-c3ccc(Oc4ccc(F)cc4)c([N+](=O)[O-])c3)n(CCO)c12	.	.	.	.[10 µM]	6.3µM
CCn1c(=O)c(C(=O)Nc2nc3ccccc3[nH]2)c(O)c2ccccc21	10µM	/	.	.	3.2µM
CCCCCCNc1nc(NCc2ccco2)nc(OCC)n1	10µM	/	.	.	?
Cc1ccc(-c2cc3c(nn2)-c2ccccc2C3=O)cc1	.[9.22 µM]	?	/	.[10 µM]	.
